Our source for the Inhibition values is ChEMBL document CHEMBL4513146, “CO-ADD screening of Karazin Kharkiv National University (Ukraine) compounds”.

In one experiment the test system is Staphylococcus aureus. The note with it: Concentration 32 ug.mL-1;; ASSAY_TEST Inhibition of Bacterial Growth; detection method Absorption (OD600); MEDIA CAMHB; plate type 384well; NBS; CORNING #3640; time 18 hr.
Another experiment deals with Escherichia coli. The note with it: Concentration 32 ug.mL-1;; ASSAY_TEST Inhibition of Bacterial Growth; detection method Absorption (OD600); MEDIA CAMHB; plate type 384well; NBS; CORNING #3640; time 18 hr.

Measured potencies and affinities stand elsewhere.

Regarding `O=C(Cn1nc2c(=O)n(-c3ccc(Br)cc3)ccn2c1=O)Nc1cc(F)ccc1F`, the Inhibition in the experiment with Staphylococcus aureus came to 4.89%; in the experiment with Escherichia coli, 0.34%.

With `Cc1ccccc1Cn1nc2c(=O)n(-c3ccc(Br)cc3)ccn2c1=O`, the Inhibition is 4.33% with Staphylococcus aureus and 1.73% in the experiment with Escherichia coli.

As to `Cc1ccc(-c2cc3c4nn(CC(=O)Nc5ccc(Br)cc5)c(=O)n4ccn3n2)cc1C`, the results for the Inhibition with Staphylococcus aureus and in the experiment on Escherichia coli were 0.82% and -8.3%, respectively.

Regarding `CCCn1c(=O)c2sccc2n2c(CCC(=O)NCCC34CC5CC(CC(C5)C3)C4)nnc12`, the figures for the Inhibition with Staphylococcus aureus and in the experiment with Escherichia coli were 0.48% and -2.55%, respectively.

With `Cc1ccc(Cn2nc3c(=O)n(-c4cccc(Cl)c4C)ccn3c2=O)cc1`, the Inhibition is on record as 8.26% in the experiment with Staphylococcus aureus and -3.14% in the experiment with Escherichia coli.

`CC(C)CCn1c(=O)c2sccc2n2c(=O)n(Cc3c(F)cccc3Cl)nc12`: the results for the Inhibition with Staphylococcus aureus and with Escherichia coli were 13.63% and 0.76%, respectively.

In the case of `CCCCN(CC)c1ccc2nnc(CCc3nc(-c4ccc5c(c4)OCO5)no3)n2n1`, the Inhibition with Staphylococcus aureus is -15.7%; in the experiment on Escherichia coli, 1.35%.

For `O=C(Cn1nc2c(N3CCOCC3)nccn2c1=O)NCc1cccs1`, the Inhibition in the experiment on Staphylococcus aureus worked out at 22.65%; in the experiment on Escherichia coli it was 1.24%.

With `Cc1ccc(NC(=O)Cn2nc3ccc(-c4ccccc4)nn3c2=O)cc1`, the Inhibition in the experiment on Staphylococcus aureus is 2.61%; in the experiment with Escherichia coli, -12.45%.

Consider `COC(=O)c1sccc1NC(=O)Cn1nc2c(Oc3ccccc3)nc3ccccc3n2c1=O`, for which the Inhibition is on record as 9.09% in the experiment on Staphylococcus aureus and 0.17% with Escherichia coli.

Take `CCc1nnc2c(S(=O)(=O)N(Cc3ccccc3C)c3ccc(Cl)cc3)cccn12`: the figures for the Inhibition in the experiment on Staphylococcus aureus and in the experiment with Escherichia coli were -22.93% and -4.88%, respectively.

For the molecule `CC(C)c1nnc2c(=O)n(CC(=O)Nc3cccc(C#N)c3)c3ccccc3n12`, the figures for the Inhibition in the experiment on Staphylococcus aureus and in the experiment with Escherichia coli were 14.89% and 2.48%, respectively.

Turning to `CCC(C)NC(=O)c1ccc2c(=O)n(C3CC3)c3nn(CC(=O)NC(C)C)c(=O)n3c2c1` (stereo not given), the Inhibition is 10.01% in the experiment on Staphylococcus aureus and -2.07% in the experiment on Escherichia coli.

For the molecule `CCCCOc1ccc(-c2cc3c4nnc(SCC(=O)NCc5ccc(OC)cc5)n4ccn3n2)cc1`, the Inhibition with Staphylococcus aureus is given as -2.43%; with Escherichia coli it was -7.34%.

As for `COc1cccc(-n2ccn3c(-c4ccc([N+](=O)[O-])cc4)nnc3c2=O)c1`, the Inhibition was 5.77% in the experiment with Staphylococcus aureus and -8.12% in the experiment with Escherichia coli.

Turning to `COc1ccccc1NC(=O)CSc1nnc2c(=O)n(-c3ccc(C)c(C)c3)ccn12`, the Inhibition in the experiment on Staphylococcus aureus is on record as 0.64%; in the experiment with Escherichia coli, -7.52%.

With `COc1ccc(CNC(=O)Cn2nc3c(Oc4ccccc4C)nccn3c2=O)cc1`, the figures for the Inhibition in the experiment with Staphylococcus aureus and with Escherichia coli were 1.68% and -7.69%, respectively.

As to `COc1ccc(N(Cc2cccc(OC)c2)S(=O)(=O)c2ccc3nnc(C)n3c2)cc1`, the Inhibition in the experiment with Staphylococcus aureus was -9.05%; in the experiment on Escherichia coli it was 0.15%.

As to `O=C(Cn1nc2ccc(SCc3ccc(Cl)cc3)nn2c1=O)Nc1ccccc1C(F)(F)F`, the values for the Inhibition in the experiment with Staphylococcus aureus and with Escherichia coli were 4.98% and -5.74%, respectively.

As for `CCOC(=O)c1ccccc1NC(=O)CSc1nc2ccccc2n2c(C(C)C)nnc12`, the values for the Inhibition in the experiment with Staphylococcus aureus and in the experiment on Escherichia coli were 6% and -2.48%, respectively.

For the molecule `CCc1ccc(N(Cc2ccccc2)S(=O)(=O)c2cccn3c(CC)nnc23)cc1`, the figures for the Inhibition with Staphylococcus aureus and in the experiment with Escherichia coli were 13.69% and -0.95%, respectively.

Regarding `Cc1cc(C)cc(NC(=O)Cn2nc3ccc(SC(C)(C)C)nn3c2=O)c1`, the Inhibition with Staphylococcus aureus was 9.02%; in the experiment on Escherichia coli, -2.5%.

Take `CCOc1ccc(C(=O)CSc2nnc3c(=O)n(-c4ccc(OCC)cc4)ccn23)cc1`: the Inhibition with Staphylococcus aureus is 18.9%; with Escherichia coli, 1.24%.

With `COc1cccc(CNC(=O)CSc2nnc3c(=O)n(-c4ccc(C)c(C)c4)ccn23)c1OC`, the figures for the Inhibition in the experiment with Staphylococcus aureus and in the experiment with Escherichia coli were 3.35% and -0.9%, respectively.

For the molecule `CCC(Sc1nnc2c(=O)n(-c3ccc(F)cc3)ccn12)C(=O)Nc1cc(OC)cc(OC)c1` (stereo not given), the Inhibition with Staphylococcus aureus was 15.63%; in the experiment with Escherichia coli, -3.99%.

Turning to `Cc1ccc(Sc2nccn3c(=O)n(CC(=O)Nc4c(C)cc(C)cc4C)nc23)c(C)c1`, the Inhibition in the experiment with Staphylococcus aureus stood at 17.35%; in the experiment with Escherichia coli, 1.82%.

With `CC(C)Cn1c(=O)c2sccc2n2c(=O)n(Cc3ccccc3Cl)nc12`, the Inhibition in the experiment with Staphylococcus aureus was 2.13%; in the experiment with Escherichia coli it was -6.09%.

Turning to `COc1ccc(NC(=O)CSc2nnc3c(=O)n(-c4ccccc4OC)ccn23)cc1Cl`, the Inhibition with Staphylococcus aureus is given as 16.85%; in the experiment on Escherichia coli, -0.75%.

Consider `Cc1ccccc1Oc1nccn2c(=O)n(CC(=O)Nc3ccc(F)cc3F)nc12`, for which the results for the Inhibition in the experiment with Staphylococcus aureus and with Escherichia coli were 15.72% and 1.95%, respectively.

Take `Cc1cccc(CN(c2ccccc2)S(=O)(=O)c2cccn3c(C)nnc23)c1`: the Inhibition with Staphylococcus aureus is reported as 5.16%; in the experiment with Escherichia coli, -11.12%.

For the molecule `O=C(CSc1nnc2c(=O)n(-c3ccc(F)c(F)c3)ccn12)c1ccccc1Cl`, the Inhibition is listed as 3.6% in the experiment with Staphylococcus aureus and -5.26% in the experiment on Escherichia coli.

In the case of `Cc1ccccc1Cn1nc2c(=O)n(-c3cccc(Cl)c3C)ccn2c1=O`, the Inhibition in the experiment with Staphylococcus aureus is given as -10.1%; in the experiment on Escherichia coli, -10.57%.

For `CCc1ccccc1NC(=O)CSc1nnc2c(=O)n(-c3ccccc3)ccn12`, the Inhibition with Staphylococcus aureus is given as 10.95%; in the experiment on Escherichia coli it was -0.17%.

On to `Cc1ccc(Oc2nc3ccccc3n3c(=O)n(CC(=O)Nc4cccc(C(F)(F)F)c4)nc23)cc1`, for which the Inhibition in the experiment with Staphylococcus aureus is reported as 0.5%; with Escherichia coli, -3.3%.

Turning to `O=C(Cn1nc2ccc(-c3ccc(Cl)cc3)nn2c1=O)N1CCN(c2ccccc2)CC1`, the Inhibition in the experiment with Staphylococcus aureus is on record as -1.88%; in the experiment on Escherichia coli, -5.05%.

For `Cc1nnc2ccc(S(=O)(=O)N(Cc3cccc(F)c3)c3ccc(Cl)cc3)cn12`, the values for the Inhibition in the experiment with Staphylococcus aureus and in the experiment with Escherichia coli were 9.42% and -6.55%, respectively.

In the case of `Cc1ccc2c(c1)N(C(=O)Cn1nc3ccc(SCc4ccc(Cl)cc4)nn3c1=O)CCO2`, the Inhibition in the experiment with Staphylococcus aureus is given as 2.18%; in the experiment with Escherichia coli, -5.63%.

As for `CCOc1ccc(NC(=O)CSc2nnc3c(=O)n(-c4ccc(OCC)cc4)ccn23)cc1`, the Inhibition in the experiment with Staphylococcus aureus was 16.17%; with Escherichia coli, -1.04%.

As for `Cc1cccc(CSc2nnc3c(=O)n(-c4ccc(Br)cc4)ccn23)c1`, the Inhibition in the experiment with Staphylococcus aureus was determined as 20.89%; with Escherichia coli, 1.19%.

For `COc1ccc(CNC(=O)CCc2nnc3c4cc(-c5ccc(Cl)cc5)nn4ccn23)cc1OC`, the Inhibition in the experiment on Staphylococcus aureus was 3.74%; in the experiment with Escherichia coli, 1.66%.

For the molecule `O=C(Cn1nc2c(N3CCOCC3)nccn2c1=O)Nc1ccc(Cl)cc1F`, the Inhibition in the experiment with Staphylococcus aureus stood at 8.72%; with Escherichia coli it was 5.15%.

On to `CCc1ccc(NC(=O)Cn2nc3c4cc(-c5ccc(C)c(C)c5)nn4ccn3c2=O)cc1`, for which the results for the Inhibition in the experiment with Staphylococcus aureus and in the experiment on Escherichia coli were 1.77% and -6.18%, respectively.

For `Cc1cccc(N(CC(=O)OC(C)(C)C)S(=O)(=O)c2cccn3c(C)nnc23)c1`, the results for the Inhibition in the experiment with Staphylococcus aureus and in the experiment on Escherichia coli were 5.88% and -7.68%, respectively.

On to `Cc1cccc(CN(c2cccc(F)c2)S(=O)(=O)c2ccc3nncn3c2)c1`, for which the figures for the Inhibition in the experiment on Staphylococcus aureus and with Escherichia coli were -2.24% and -9.18%, respectively.

As for `CCOc1ccccc1NC(=O)Cn1nc2c(N3CCN(c4ccccc4C)CC3)nccn2c1=O`, the Inhibition is -2.13% with Staphylococcus aureus and -13.69% in the experiment on Escherichia coli.

As for `COc1ccc(NC(=O)CSc2nnc3c(=O)n(-c4cccc(F)c4)ccn23)cc1OC`, the results for the Inhibition in the experiment on Staphylococcus aureus and with Escherichia coli were 3.1% and -11.05%, respectively.

As to `CCc1ccc(N(Cc2ccccc2C)S(=O)(=O)c2cccn3c(CC)nnc23)cc1`, the results for the Inhibition in the experiment on Staphylococcus aureus and in the experiment with Escherichia coli were 11.1% and -3.02%, respectively.

As for `Cc1ccc(-c2ccc3nn(CC(=O)Nc4ccc(Cl)cc4F)c(=O)n3n2)cc1`, the Inhibition in the experiment with Staphylococcus aureus is listed as 8.27%; in the experiment with Escherichia coli it was -2.22%.

Regarding `CCc1nnc2c(S(=O)(=O)N(Cc3cccc(C)c3)c3ccc(Cl)cc3)cccn12`, the values for the Inhibition in the experiment with Staphylococcus aureus and with Escherichia coli were 8.39% and 0.27%, respectively.

Consider `Cc1ccc(CNC(=O)Cn2nc3ccc(SC4CCCCC4)nn3c2=O)cc1`, for which the Inhibition with Staphylococcus aureus was 11.69%; in the experiment on Escherichia coli, -11.87%.
